Results on 32 compounds are retold here after PubChem BioAssay (NCATS).

Results filed as inconclusive are left out. A number with no mark means an inactive call. Active and inactive are the calls of the source. The call rests on the fitted dose curve; in most records, active means well fitted inhibition curve with a large enough effect; inconclusive means small, poorly fitted or top-dose-only effect; inactive means flat fitted curve, though single readings scatter.
Further: nearly all actives have a fitted effect of over 65% in size.
On the % scale 0 is the no-effect control and ±100 the full control effect.

Phospholipid hydroperoxide glutathione peroxidase GPX4 (Homo sapiens), sequence (P36969 whole entry, looked up): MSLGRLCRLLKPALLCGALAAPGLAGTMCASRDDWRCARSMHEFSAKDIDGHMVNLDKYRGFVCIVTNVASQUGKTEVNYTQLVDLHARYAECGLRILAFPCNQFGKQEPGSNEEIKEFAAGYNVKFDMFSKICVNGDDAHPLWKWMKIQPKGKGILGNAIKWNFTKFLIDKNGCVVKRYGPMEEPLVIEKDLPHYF
Glutathione peroxidase 1 (Homo sapiens), sequence (P07203 whole entry, looked up): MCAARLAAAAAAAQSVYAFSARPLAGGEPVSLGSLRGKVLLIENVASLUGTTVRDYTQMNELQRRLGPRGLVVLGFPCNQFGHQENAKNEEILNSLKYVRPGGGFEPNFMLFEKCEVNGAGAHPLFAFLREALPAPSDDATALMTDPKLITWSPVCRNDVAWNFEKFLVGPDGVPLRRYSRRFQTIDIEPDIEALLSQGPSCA

One assay has as its target Glutathione peroxidase 1 (Homo sapiens) (UniProt P07203). Description: Primary qHTS Assay for Inhibitors of Recombinant Selenoprotein Glutathione Peroxidase 1 (GPX1) (AID 1845191). Further: potency means the concentration at half of the fitted maximal effect. Conditions: recombinant GPX1, GR-coupled NADPH fluorescence, 15 min; series mostly up to 48.8 µM; activity, negative = inhibition: at the top concentration. An outline of the steps:
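Recombinant GPX1 (10 nM final) was preincubated with compound for 30 min at room temperature, then reacted with 1 mM GSH, 0.5 mM CHP, 0.5 mM NADPH and 100 nM glutathione reductase; NADPH fluorescence (340/450 nm) was read at 0 and 15 min.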
Background: Quantitative high-throughput screening tests each substance at several concentrations.
With `O=C(NNc1ccccc1)c1ccncc1`, the Potency result is “inactive”.

For the compound `Cc1nc2ccc(C(=O)N3CCC4(CC3)CC(=O)c3c(cnn3C(C)C)C4)cc2[nH]1`, the outcome was inactive.

Take `C=C1[C@@H](C)[C@H]2[C@H](Cc3c[nH]c4ccccc34)NC(=O)[C@]23C(=O)/C=C/C(=O)[C@H](O)/C(C)=C\[C@@H](C)C/C=C/[C@H]3[C@@H]1O`: the “activity, negative = inhibition” value was 2.1% [at 27.7 µM].

Take `CC(C)(C)c1ccc(CNC(=S)NCc2ccc(NS(C)(=O)=O)c(F)c2)cc1`: the Potency is 14.3 µM (active).

In the case of `CNCc1ccc(C)c(NC(=O)c2ccc(Nc3nc(-c4ccccc4)c4ccccc4n3)cc2)c1`, the “activity, negative = inhibition” value is 1.1%.

Regarding `C=CC(=O)Nc1cc(Nc2nccc(-c3cn(C)c4ccccc34)n2)c(OC)cc1N(C)CCN(C)C`, the Potency result is “inactive”.

A further assay has as its target Phospholipid hydroperoxide glutathione peroxidase GPX4 (Homo sapiens) (UniProt P36969). Description: Primary qHTS Assay for Inhibitors of Recombinant Selenoprotein Glutathione Peroxidase 4 (GPX4) (AID 1845192). Conditions: recombinant GPX4, GR-coupled NADPH fluorescence, 15 min; series mostly up to 50 µM; activity change, negative = inhibition: at the top concentration. An outline of the steps:
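GR-coupled readout: 100 nM GR, 1 mM GSH, 0.5 mM NADPH; NADPH fluorescence (ex 340/em 450 nm) read at t=0 and after 15 min RT. GPX4 200 nM, preincubated 30 min with compound; substrate 0.5 mM CHP.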
In the case of `O=c1c(-n2ccnn2)c[nH]n1-c1cc(N2CCOCC2)ncn1`, the “activity change, negative = inhibition” value was 3.93%.

For the compound `C=C1C(=O)O[C@@H]2CC(C)=C([C@@H](C)CCCO)[C@@H](OC(=O)C(C)C)[C@H]12`, the “activity change, negative = inhibition” value was -7.37% [at 27.8 µM].

Regarding `Oc1ccc(Nc2nc(-c3ccc(Cl)cc3)cs2)cc1`, the “activity change, negative = inhibition” value is -9.04%.

On to `OCC(Cc1ccccc1)Nc1nc(Oc2ccc3c(c2)CCC3)nc2c1ncn2Cc1ccc(-c2ccccc2)cc1` (stereo not drawn), for which the “activity change, negative = inhibition” value is -3%.

Regarding `Cc1cc2nc(NCCCO)n(CC(=O)c3cc(C(C)(C)C)c(O)c(C(C)(C)C)c3)c2cc1C`, the “activity change, negative = inhibition” value is -26.2%.

Take `Cc1ccccc1C(=O)Nc1ccc(C(=O)N2CCC[C@@H](O)c3cc(Cl)ccc32)c(C)c1`: the “activity change, negative = inhibition” value was -12.1%.

In the case of `CCCCn1c(-c2ccccc2)nc(-c2ccccc2)c1CN(Cc1ccc2c(c1)OCO2)Cc1ccc2c(c1)OCO2`, the “activity change, negative = inhibition” value was 1.55%.

As to `CCOC(=O)c1cccc(CNc2ccc(N(C)C(=O)Nc3ccccc3)cc2)c1`, the “activity change, negative = inhibition” value is -20.2%.

Consider `CC1CCN(C(c2ccc(F)cc2)c2ccc(C(C)C(=O)O)cc2-c2ccc(C(F)(F)F)cc2)CC1` (stereo not drawn), for which the “activity change, negative = inhibition” value was -15%.

As to `O=C(NC(NC(=S)Nc1ccc(F)c([N+](=O)[O-])c1)C(Cl)(Cl)Cl)C(c1ccccc1)c1ccccc1` (stereo not drawn), the “activity change, negative = inhibition” value is -2.29% [at 15.3 µM].

For the compound `COc1ccc(CNC(=O)Nc2ncc([N+](=O)[O-])s2)cc1`, the “activity change, negative = inhibition” value is -3.11%.

As to `OCC(CO)(CO)NCC(O)Cn1c2ccc(Cl)cc2c2cc(Cl)ccc21` (stereo not drawn), the “activity change, negative = inhibition” value was -6.93%.

Take `COCCOCCOc1ccc(C2=N[C@@](C)(C(=O)O)CS2)c(O)c1`: the result was inactive.

Take `C=C(C)C(=O)O[C@H]1[C@H]2C(=C)C(=O)O[C@@H]2C[C@@H](C)/C=C\C(=O)[C@](C)(O)[C@@H]1OC(C)=O`: the “outcome” value is “inactive [at 27.8 µM]”.

Consider `COc1cc(N2CCOCC2)ccc1Nc1ncc(F)c(Nc2ccccc2NS(C)(=O)=O)n1`, for which the “activity change, negative = inhibition” value is -6.84%.

With `O=[N+]([O-])c1ccc(-[n+]2nc(-c3ccccc3)nn2-c2ccc(I)cc2)cc1`, the “activity change, negative = inhibition” value was -1.93%.

For `CC(=O)N[C@@H](CC(=O)O)C(=O)N[C@@H](CCC(=O)O)C(=O)N[C@H](C(=O)N[C@@H](CC(=O)O)C(=O)Nc1ccc2c(C)cc(=O)oc2c1)C(C)C`, the “activity change, negative = inhibition” value was -26.3%.

For `CC1CCCC(SCC(O)C(=O)O)CC(=O)c2c(O)cc(O)cc2CC(=O)O1` (stereo not drawn), the “activity change, negative = inhibition” value was -12% [at 27.8 µM].

`COc1ccccc1NC(=O)Nc1ccc2ccccc2c1`: the “activity change, negative = inhibition” value is -3.73%.

On to `CN1CCN(C(=O)c2ccc(Nc3nccc(-c4cccs4)n3)cc2Cl)CC1`, for which the “activity change, negative = inhibition” value was -14.6%.

On to `Cn1cc(-c2cnc3ccc4ccc(CS(=O)(=O)NCc5ccccn5)cc4c(=O)c3c2)cn1`, for which the “activity change, negative = inhibition” value was -11.7%.

`C=C1[C@@H](C2=CC(=O)OC2)CC[C@@]2(O)[C@@H]1CC1[C@H]2CC[C@@H]2C[C@@H](O[C@H]3O[C@@H](C)[C@@H](O[C@@H]4O[C@H](CO[C@@H]5O[C@H](CO)[C@@H](O)[C@H](O)[C@H]5O)[C@@H](O)[C@H](O)[C@H]4O)[C@H](OC)[C@H]3O)CC[C@]12C` (stereo partly drawn): the “activity change, negative = inhibition” value is -7.09% [at 15.3 µM].

For the compound `C=C(C)[C@@H]1CC[C@]2(C(=O)O)CC[C@]3(C)C(CCC4[C@@]5(C)C[C@@H](O)[C@H](O)C(C)(C)C5CC[C@]43C)C12` (stereo partly drawn), the “activity change, negative = inhibition” value is -8.48% [at 27.8 µM].

On to `CCN(CCCOc1ccc2c(Nc3cc(CC(=O)Nc4cccc(F)c4)[nH]n3)ncnc2c1)CCOP(=O)(O)O`, for which the “activity change, negative = inhibition” value was -3.12%.

For the compound `CC(C)CCC[C@@H](C)[C@H]1CC[C@H]2[C@@H]3CC=C4C[C@@H](OC(=O)NCCN(C)C)CC[C@]4(C)[C@H]3CC[C@]12C`, the “activity change, negative = inhibition” value was -4.41%.

In the case of `O=C(NNc1ccccc1)c1ccncc1`, the Potency result is “inactive”.

Regarding `Cc1nc2ccc(C(=O)N3CCC4(CC3)CC(=O)c3c(cnn3C(C)C)C4)cc2[nH]1`, the result was inactive.

On to `C=C1[C@@H](C)[C@H]2[C@H](Cc3c[nH]c4ccccc34)NC(=O)[C@]23C(=O)/C=C/C(=O)[C@H](O)/C(C)=C\[C@@H](C)C/C=C/[C@H]3[C@@H]1O`, for which the “activity change, negative = inhibition” value is -7.78% [at 27.8 µM].

For `CC(C)(C)c1ccc(CNC(=S)NCc2ccc(NS(C)(=O)=O)c(F)c2)cc1`, the “activity change, negative = inhibition” value was 4.38%.

Consider `CNCc1ccc(C)c(NC(=O)c2ccc(Nc3nc(-c4ccccc4)c4ccccc4n3)cc2)c1`, for which the “activity change, negative = inhibition” value was -8.22%.

As to `CC1CCC(n2c3cnccc3c3cnc(Nc4ccc5c(n4)CCN(C(=O)CO)C5)nc32)CC1` (stereo not drawn), the Potency result is “inactive”.

Regarding `C=CC(=O)Nc1cc(Nc2nccc(-c3cn(C)c4ccccc34)n2)c(OC)cc1N(C)CCN(C)C`, the Potency entry was “inactive”.
